High-throughput results: PubChem, National Center for Advancing Translational Sciences (NCATS)
Tau FP inhib – tau fibrillization inhibition (FP); 280,000 compounds, 0.39% hits; Potency, µM (top dose mostly 57.7 µM), for inactives: at the highest dose activity, negative = inhibition, most hits filed as inhibitors; K18 P301L tau heparin fibrillization, Alexa594 FP, 6 h; P10636; further: potency means the concentration at half of the fitted maximal effect; nearly all actives have a fitted effect of over 55% in size
Target sequence (P10636 561-689 P618L limits assumed): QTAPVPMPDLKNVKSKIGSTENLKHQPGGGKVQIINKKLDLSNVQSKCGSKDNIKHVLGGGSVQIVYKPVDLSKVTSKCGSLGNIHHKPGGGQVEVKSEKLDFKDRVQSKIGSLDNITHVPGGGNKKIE
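FP of Alexa 594-tau after heparin (20 uM) induction. Substrate: human K18 P301L, 15 uM unlabeled, 0.24 uM labeled. Buffer 100 mM sodium acetate pH 7. 6 hr, 37 C.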
Tau fibril ThT – blocks human tau fibril formation measured by thioflavin T | Potency, µM (series often up to 57.4 µM), inactives show at the highest dose activity, negative = inhibition, usual class: inhibitors | recombinant tau K18 P301L, heparin-induced fibrillization, ThT fluorescence | 270,000 compounds, 2.1% hits; further: potency means the concentration at half of the fitted maximal effect; nearly all actives have a fitted effect of over 55% in size
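Aggregation was driven by heparin (20 uM final) acting on recombinant tau […] bearing P301L in 100 mM sodium acetate pH 7; fibrils were detected with Thioflavin T.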
Tau fluor counter – counter-screen for tau fibril formation inhibitors. 280,000 compounds, 0.93% hits. Potency, µM (top dose mostly 57.7 µM), for the others: at the top dose activity change, negative = decrease. tau K18 P301L (four-repeat tau fragment) Alexa594 fluorescence, heparin fibrillization; further: potency means the concentration at half of the fitted maximal effect; nearly all actives have a fitted effect of over 55% in size
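Human K18 P301L tau (15 uM unlabeled plus 0.24 uM Alexa 594-labeled, final) in 100 mM sodium acetate pH 7 was mixed with compound and 20 uM heparin and incubated 6 hr at 37 C.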
Coupling enz – inhibits coupling enzyme system, counter-screen for aldolase hits. coupling enzyme system counterscreen, AmpLite Red fluorescence. activity change, negative = inhibition, % at 58.2 µM, hits read low. 290,000 compounds, 0.67% hits. AID 2472; in the data active means activity change below about -30%
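Fluorescence at 525 nm excitation and 598 nm emission measured inhibition of the coupled detection system without aldolase. Compounds (at 57.5 uM final) were preincubated 10 min at room temperature with coupling enzyme reagent before a 20 min substrate/AmpLite Red step.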
Sfp PPTase inh – inhibitors of Bacillus subtilis Sfp phosphopantetheinyl transferase | Q9F4F7 | Biochemical Sfp PPTase activity, qHTS | 310,000 compounds, 3.5% hits | AID 1490 | Potency, µM, without a hit: largest response in the series, negative = inhibition, usual class: inhibitors;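 further: the enzyme is Sfp with the accession as filed and its product quenches rhodamine fluorescence; potency means the concentration at half of the fitted maximal effect; 0% = enzyme reaction without inhibitor and -100% = no enzyme wells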
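After 15 min at room temperature with compound, 15 nM Sfp received 5 uM rhodamine-CoA plus 12.5 uM BHQ-2-ybbR (50 mM Hepes pH 7.6, 10 mM MgCl2). Rate came from the fluorescence difference over 30 min, ex 525/em 598 nm.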
G9a block – inhibitors of human histone lysine methyltransferase G9a; 350,000 compounds, 8.8% hits; G9a H3K9 monomethylation, AlphaScreen, 2 h; Potency, µM (doses to about 102 µM), for the others: at the top dose activity, negative = inhibition, actives largely listed as inhibitors; further: potency means the concentration at half of the fitted maximal effect; nearly all actives have a fitted effect of over 75% in size
Target sequence (Q96KQ7 913-1193 limits assumed): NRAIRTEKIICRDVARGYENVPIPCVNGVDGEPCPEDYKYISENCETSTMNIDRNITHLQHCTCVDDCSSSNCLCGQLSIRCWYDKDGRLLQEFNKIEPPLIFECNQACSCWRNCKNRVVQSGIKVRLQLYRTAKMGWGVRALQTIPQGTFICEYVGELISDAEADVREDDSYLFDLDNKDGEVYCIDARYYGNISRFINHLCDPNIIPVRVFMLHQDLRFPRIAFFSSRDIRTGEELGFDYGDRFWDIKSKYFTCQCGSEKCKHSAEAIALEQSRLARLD
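G9a (20 nM) preincubated 15 min RT with compounds, then 500 nM biotinylated H3K9 peptide and 20 uM SAM added; 2 h RT reaction. Monomethyl-H3K9 product detected by AlphaScreen with anti-H3K9me1 antibody, streptavidin donor and anti-rabbit IgG acceptor beads.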
* hit, by the source's call; ? = inconclusive; . = no result shown; [ ] = remark or other dose. Most compounds without a hit are left out; they make up all but 11% or so of the library. Unless noted, the call rests on the fitted dose curve; in most records, active means well fitted curve in the direction sought with a large enough effect; inconclusive means small, poorly fitted or top-dose-only effect, or another doubt; inactive means no such curve, though single readings can be large; an effect the other way counts as inactive or inconclusive. Unless noted, on the % scale 0 is the no-effect control and ±100 the full control effect.

SMILES	Tau FP inhib	Tau fibril ThT	Tau fluor counter	Coupling enz	Sfp PPTase inh	G9a block
O=C(NC1CCCCCC1)C1CCN(C(=O)N2CCOc3ccc(Cl)cc32)CC1	?	22.4µM*	?	.	.	7.94µM*
CC(/C=N/n1c(-c2ccc(Cl)cc2)n[nH]c1=S)=C\c1ccco1	-1.4%	?	-26.1%	0.5	-29.2%	10µM*
CCCCCOc1ccc(CSc2n[nH]c(C)n2)cc1	5.6%[2.34 µM]	9.0%	10.1%	-24.8	-29.8%	.
Nc1nnc(CC(=O)N/N=C/c2cc([N+](=O)[O-])cc(Br)c2O)s1	4.8%	?	-9.4%	9.2	-15.8%	22.4µM*
O=C(Nc1ccc(Cl)cc1)c1ccc(-n2cnnc2)cc1	0.1%	6.9%	-2.6%	.	.	3.1%[59 µM]
CCc1cc(/C(Cc2ccccn2)=N\O)c(O)cc1O	7.9%	-12.4%	-19.5%	5.0	15.0%	24.7%[59 µM]
Cc1ccccc1C(=O)Nc1ccccc1C(=O)N1CCC(C)CC1	.	.	.	-1.2	5.8%	-11.9%
O=C1OCCN1C(=O)[C@H]1[C@H](c2ccc(F)cc2)C(c2cccc(Cl)c2)=NN1c1ccccc1	-10.4%	-4.0%	?	-2.6	25.2%	210.6%[59 µM]
O=C(N/N=C/C=C\c1ccco1)c1ccccn1	?	?	-18.6%	-26.4	20µM*	35.5µM*
O=C(CSc1nnc2n1CCCN2)c1ccc(Cl)cc1	2.8%	-4.1%	-0.4%	-3.6	0.3%	-18.1%[59 µM]
CC(=O)c1sc(N/N=C2\CC3CC2C(C)C3(C)C)nc1C (centres undefined)	7.7%	?	?	-3.5	35.5µM*	39.8µM*
COc1ccc(OCCCN(C)Cc2ccccc2)cc1	.	.	.	-1.1	-13.7%	12.6µM*
COc1ccc(OCC(=O)Nc2ccc3c(c2)nc2n3CCSC2)cc1	-10.9%	?	-15.5%	4.9	4.7%	2µM*
O=S1(=O)CCC(NCC2CCCO2)C1 (centres undefined)	2.8%	10.0%	9.0%	-2.2	12.0%	50.1µM*
COc1ccc2sc(N(CCCN(C)C)C(=O)c3ccc(C(=O)c4ccccc4)cc3)nc2c1	.	.	.	.	.	44.7µM*
O=C(O)C1C2CCC(C2)C1C(=O)N1CCCC1 (centres undefined)	.	.	.	0.8	44.7µM*	-12.0%
Cc1cc(O)c(C(C)C)cc1N=C1CSC(=O)N1	-7.6%	?	?	-21.4	56.2µM*	?
CCCCNC(=O)NNc1nc(Cl)cc(C)c1C#N	-6.7%	-1.1%	-6.2%	-0.5	-26.8%	31.6µM*
Cc1ccc2c(c1)c(C)cc[n+]2Cc1ccccc1	9.2%	-19.1%	-13.0%	-0.3	17.8%	50.1µM*
Cc1ccc(C)c(NC(=O)CSc2nc(=O)n(Cc3ccncc3)c3c2CCC3)c1	-5.5%	-16.3%	-7.4%	.	.	-1.9%[59 µM]
CCc1nnc(NC(=O)CSc2nccn2Cc2ccccc2)s1	-7.8%	-1.5%	-5.4%	.	.	4.2%[59 µM]
O=C(C(Cc1ccccc1)n1cccc1)N1CCN(Cc2ccccc2)CC1 (centres undefined)	2.7%	-18.3%	-15.6%	0.6	2.8%	31.6µM*
CCNC1CCS(=O)(=O)C1 (centres undefined)	3.3%	5.1%	-1.0%	-1.1	8.4%	-0.2%
COCCn1c(=O)c(-c2ccc(OC)cc2)nc2cnc(Nc3cccc(OC)c3)nc21	.	.	.	-1.8	10.6%	-3.8%[12.7 µM]
Cc1cc(SCC(=O)NC(=O)c2cccn2C)nc2ccccc12	-1.2%	.	1.5%	-6.4	-21.1%	50.1µM*
SMILES	Tau FP inhib	Tau fibril ThT	Tau fluor counter	Coupling enz	Sfp PPTase inh	G9a block
COc1cccc(C(=O)N2c3cc(C)ccc3C(C)(c3ccccc3)CC2(C)C)c1 (centres undefined)	-3.0%	-15.1%	-18.2%	.	.	-4.0%[59 µM]
CCOC(=O)C(=O)C1(C(=O)OCC)Oc2cc(OC)cc(OC)c2C(=O)C1c1ccccc1 (centres undefined)	-10.3%	2.8%	-6.6%	1.4	-19.3%	.
COC(CNC(=O)C1CCC(CNS(=O)(=O)c2c(C)cc(C)cc2C)CC1)OC (centres undefined)	.	.	.	-0.5	4.6%	-2.9%
Cc1ccc2nc(C)c3c(c2c1)OC(C(C)(Cl)Br)C3 (centres undefined)	-3.1%	-10.2%	-9.7%	1.8	20µM*	-8.4%[12.7 µM]
N#C/C(=C(/O)c1ccc([N+](=O)[O-])o1)c1nc2ccccc2[nH]1	5.4%	7.08µM*	?	-1.7	4.9%	-3.1%[59 µM]
O=C(Nc1ccccc1C(F)(F)F)Nc1c[nH]c(=O)[nH]c1=O	4.5%	8.5%	2.2%	.	.	4.4%[59 µM]
CCOCCc1c(O)nc(SCC(=O)N2CCOCC2)[nH]c1=O	.	.	.	0.5	15.8%	-7.2%
COc1ccc(CC(=O)Nc2ccc3nc(Nc4cccc(Cl)c4)cc(C)c3c2)cc1	?	?	4.47µM*[quencher]	.	.	-5.5%[59 µM]
CC(=O)c1cccc(NC(=O)NCCc2c[nH]c3ccccc23)c1	13.1%	.	-29.8%	-3.9	?	.
Cc1ccc(C)c(NC(=O)CSc2nc3ccc(N4C(=O)c5ccccc5C4=O)cc3s2)c1	-0.9%	-16.2%	-24.3%	0.6	-18.7%	11.2µM*
Fc1ccc2nc(C(F)(F)F)cc(N3CCOCC3)c2c1	.	.	.	2.3	13.3%	30.7%
N#C/C(=C\c1ccc(Cl)cc1)c1nc2ccccc2[nH]1	-14.0%	-9.8%	-9.3%	.	.	29.6%[59 µM]
CCOc1ccc(NC(=O)Cn2cc(C(=O)c3ccccc3)c(=O)c3cc4c(cc32)OCO4)cc1	-7.8%	-4.0%	-26.2%	.	.	-31.8%[59 µM]
CC(=O)OCCCNc1cc(Sc2ccc(Cl)cc2)c2nonc2c1[N+](=O)[O-]	?	8.91µM*	?	-49.1*	50.1µM*	?
Cc1cc(C)c(S(=O)(=O)Nc2ccc(N3CCOCC3)cc2)c(C)c1	7.9%	-18.0%	?	-4.3	5.2%	?
COc1ccc(C(=O)Nc2nnc(CCS(=O)(=O)c3ccc(C)cc3)s2)cc1	-2.3%	10.0%	3.2%	0.1	12.9%	15.6%
Cc1cc(-c2cn3ccccc3n2)c(C)n1-c1ccccc1	-4.9%	?	-16.5%	-1.5	-10.8%	50.1µM*
O=C(/C(=N/N=C/c1ccc(O)c(O)c1O)c1ccccc1)c1ccccc1	-2.8%	10.1%	6.9%	-40.4*	-96.0%	1.12µM*
C=CCSC1=N/C(=C\c2ccc3c(c2)OCO3)C(=O)S1	-2.2%	?	-20.8%	4.1	-17.1%	-9.9%
